# PubChem BioAssay AID567 (The Scripps Research Institute Molecular Screening Center, 2006)
# Out of some 65,000 compounds screened, about 370 (0.57%) were called active. The sample holds actives, similar compounds and a random draw of the others, so the mix is not that of the screen. A number with no mark means an inactive call.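 How the source made its calls: active means activation above the screen-wide mean activation plus 3 SD (cut at about 19% in these data); inactive means the rest.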
# Target: 5-hydroxytryptamine receptor 1A (Homo sapiens) (UniProt P08908)
# Test: human 5-HT1a receptor agonists, primary screen, cell-based, CHO, Ga15 NFAT-bla reporter (AID 567);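 further: 0% = DMSO wells and 100% = 5-CT at EC100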
# Settings: CHO 5-HT1a Ga15 NFAT-bla reporter, FRET ratio; at 10 µM; active compounds read high; 0% basal, 100% maximal reference agonist
# Chain of 5-hydroxytryptamine receptor 1A (Homo sapiens) (P08908 whole entry, looked up): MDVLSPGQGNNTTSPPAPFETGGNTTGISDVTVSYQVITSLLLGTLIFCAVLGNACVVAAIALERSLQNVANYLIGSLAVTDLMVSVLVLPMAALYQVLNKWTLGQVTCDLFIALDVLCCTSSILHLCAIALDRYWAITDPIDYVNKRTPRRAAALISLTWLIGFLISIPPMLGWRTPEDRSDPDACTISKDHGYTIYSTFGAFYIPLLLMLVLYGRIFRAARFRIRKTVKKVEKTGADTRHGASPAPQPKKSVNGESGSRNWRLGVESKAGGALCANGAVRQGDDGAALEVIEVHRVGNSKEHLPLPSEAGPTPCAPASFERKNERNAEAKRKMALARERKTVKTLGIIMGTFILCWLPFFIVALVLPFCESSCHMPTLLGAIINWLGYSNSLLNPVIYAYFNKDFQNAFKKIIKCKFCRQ
row,SMILES,activation
1,CCC1CCCCN1C(=O)Nc1cccc(NC(=O)N2CCCCC2CC)c1 (configuration not stated),-2.03%
2,CC(C)(C)n1c(=O)[nH]c2c(c1=O)CCC2,-0.19%
3,Cc1cc(C(=O)COC(=O)CCCN2C(=O)c3ccccc3C2=O)c(C)n1C,-2.69%
4,O=S(=O)(Nc1ccccn1)c1ccc(Oc2ccccc2)cc1,0.59%
5,Cc1ccc(S(=O)(=O)C(C#N)c2nc3ccccc3nc2N2CCCC2)cc1C (configuration not stated),1.05%
6,Cn1c(Cc2csc(N)n2)nnc1SC/C=C/c1ccccc1,0.48%
7,CC(C)CCNC(=O)C(C)N(C(=O)Cn1nnc(-c2ccc(F)cc2)n1)C1CCCC1 (configuration not stated),0.97%
8,O=C(Nc1ccc(Cl)cn1)Nc1cccs1,-4.12%
9,O=C(CCCn1c(=O)[nH]c2cc(Cl)ccc2c1=O)NCCN1CCN(c2ccccc2)CC1,-0.6%
10,O=C(O)C1CCCN(S(=O)(=O)c2cccc3cccnc23)C1 (configuration not stated),-4.76%
11,CCn1c(SCC(=O)Nc2ccc3c(c2)OCCO3)nc2c(c1=O)SC(C)C2 (configuration not stated),1.05%
12,COc1ccc(CC(NC(C)=O)C(=O)NC2CCN(C(=O)Nc3ccc(C#N)cc3)CC2)cc1OC (configuration not stated),0.53%
13,O=C(CCCC(=O)N(CC(=O)NC1CCCC1)Cc1ccccc1Cl)Nc1ccccn1,0.54%
14,CCn1c(=O)cc(OCC(=O)NCCCN2CCN(c3cccc(Cl)c3)CC2)c2ccccc21,-3.65%
15,Cc1ccc2nc(NC3=NCN(CCc4ccccc4)CN3)nc(C)c2c1,-1.7%
16,Cc1cc(=O)cc(C)[nH]1,-2.27%
17,COc1cc2ccccc2cc1C(=O)Nc1ccc(S(=O)(=O)Nc2cc(C)on2)cc1,0.01%
18,N#Cc1ccc(CSc2nnc(-c3ccccn3)n2-c2ccc(Cl)cc2)cc1,0.34%
19,Fc1ccc(Cn2nnnc2C(c2cccs2)N2CCCCCC2)cc1 (configuration not stated),-2.4%
20,Cc1noc(NS(=O)(=O)c2ccc(N3CC(O)=C(c4ccccc4)C3=N)cc2)c1C,147% (active)
21,O=c1c2ccccc2oc2nc3n(c(=O)c12)CCCS3,-0.78%

row,SMILES,activation
1,Cc1ccc(-n2nc3cc(Cl)c(NC(=O)c4ccco4)cc3n2)cc1,0.44%
2,COc1ccc(C2C3=C(CC(C)(C)CC3=O)Oc3ncn4nc(-c5cccnc5)nc4c32)cc1OC (configuration not stated),-3.54%
3,Cc1ccc(CNC(=O)C2CCCN(S(C)(=O)=O)C2)cc1 (configuration not stated),0.44%
4,Cc1ccccc1CSCC(=O)NC(=O)NC(C)(C)C,-1.47%
5,Cc1ccc(NC(=O)Cn2nc(C)c3ccccc3c2=O)c(C)c1,-0.44%
6,O=C(Nc1ccc(Cl)cn1)c1cnn2cccnc12,193% (active)
7,O=C(c1ccc2c(c1)OCCO2)C1CCN(S(=O)(=O)c2cccc(F)c2)CC1,-3.42%
8,COC(=O)C1=CN(C)C=C(C(=O)OC)C1c1ccc(Cl)cc1Cl,13.7%
9,C=CCn1c(N)c(C(=O)OCC(C)C)c2nc3ccccc3nc21,0.61%
10,COc1ccccc1N1CC(O)=C(c2nc3ccccc3s2)C1=N,-3.98%
11,CC(C)(C)n1nc2c(c1NC(=O)c1ccc(S(=O)(=O)N3CCCC3)cc1)CS(=O)C2 (configuration not stated),-0.05%
12,C=CCNc1nnc(SCC(=O)N2CCCCC2)c2ccccc12,0.32%
13,COc1ccc(-c2nn(-c3ccccc3)cc2C(=O)Nc2nc(CC(C)=O)ns2)cc1,59.1% (active)
14,Cc1ccc(C(=O)CS(C)(=O)=O)cc1,-5.39%
15,C=CCn1c(N)c(S(=O)(=O)c2cccs2)c2nc3ccccc3nc21,-0.33%
16,CCOC(=O)c1c(C)[nH]c(C(=O)NCc2ccccc2OC)c1C,-0.94%
17,C=CCSC1=C(C#N)C(c2cc(Br)c(O)c(OC)c2)CC(=O)N1 (configuration not stated),1.53%
18,N#Cc1cccc(CSc2nnc(CCCO)n2-c2ccccc2)c1,77% (active)
19,O=C(CSc1ncccn1)NCCc1ccccc1,0.69%
20,Cc1cc(C)c(NC(=O)CS(=O)CC(=O)Nc2cccnc2)c(C)c1 (configuration not stated),0.42%
21,c1cc(-c2nn[nH]n2)ccc1CN1CCCCC1,-2.19%

row,SMILES,activation
1,CCOC(=O)C1(Cc2ccc(O)cc2)NC(c2ccccc2F)C2C(=O)N(C)C(=O)C21 (configuration not stated),-1.57%
2,O=C(CN1C2CCC1CC(NC(=O)C1CC1)C2)NCc1ccccc1 (configuration not stated),0.81%
3,COc1ccc(C(C(O)C(=O)c2c[nH]c3ccccc23)N2CCN(c3ccccc3)CC2)cc1 (configuration not stated),-3.45%
4,CCCC(=O)Nc1ccc(C(=O)NCCCn2ccnc2)cc1,-3.99%
5,CCCOc1ccc(N2CC(C(=O)Nc3ccccn3)CC2=O)cc1 (configuration not stated),-1.38%
6,c1ccc2cc(OCCN3CCCC3)ccc2c1,-1%
7,CCOc1ccc(Cn2nnc(C(=O)Nc3ccc(OC)cc3OC)c2N)cc1,3.25%
8,COc1ccc(C(=O)Nc2ccc(S(=O)(=O)Nc3onc(C)c3C)cc2)cc1OC,-4.48%
9,CCCc1nc(-c2ccccc2O)n(-c2ccccc2)n1,-3.29%
10,O=C(c1cccs1)N1CCCC(c2nc(-c3ccc(F)cc3)no2)C1 (configuration not stated),-1.69%
11,Cc1cc(N2C(=O)c3ccc(C(=O)NCc4ccccc4)cc3C2=O)no1,-3.09%
12,COc1ccccc1N(CC(=O)N1CCCCC1)S(=O)(=O)c1ccccc1,-2.64%
13,Cc1noc(COc2ccccc2OCC(O)CNC(C)(C)C)n1 (configuration not stated),2.09%
14,COc1ccc(NC(C)=O)cc1NC(=O)CN1CCN(c2ccccn2)CC1,-1.16%
15,Cn1c(=O)c2c(ncn2CC(=O)N2CCN(c3ccccc3)CC2)n(C)c1=O,-0.49%
16,COc1ccc(F)cc1S(=O)(=O)Nc1ccc2c(c1)OCO2,-5.74%
17,CCOc1ccc(NC(=O)Nc2cc(C)ccc2OC)cc1,-4.41%
18,Cc1[nH]c2ccc(S(N)(=O)=O)cc2c1C,-0.45%
19,CC(C)CCNC(=O)C1CCCN(S(=O)(=O)c2ccc(F)cc2)C1 (configuration not stated),0.42%
20,CCOc1ccccc1C1C(C(=O)OC)=CN(C)C=C1C(=O)OC,20.1% (active)
